High-throughput results (PubChem)
Compounds with a hit are over-represented: about 7.7% of the library has one in this group of screens.
PD-1 reverse act – reversal of PD-1 mediated T-cell inhibition; primary human CD4 T cells, PD-L1 beads, CellTiter-Glo 96 h; activation, % (test concentration not listed); 29,000 tested, under 10 active; call rule not given here;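 also: 0% = median vehicle wells and 100% = positive control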
Hedgehog inh – blocks Sonic Hedgehog signaling; Shh-LIGHT2 Gli-luciferase reporter, 30 h; inhibition, % (no concentration beside the values); 22,000 compounds, 2.1% hits; AID 2313;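 active = mean inhibition across valid replicates above about 65%, limit read from the data; inconclusive = mean under the limit, yet half or more replicates past it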;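 also: pathway switched on by Shh-conditioned medium diluted 1 in 25 in low serum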
NOMO-1 viab – STK33 inhibitor candidate reducing NOMO-1 cell viability | 37,000 compounds, 7.5% hits | inhibition, % (concentration not given with the values) | NOMO-1 AML viability, CellTiter-Glo luminescence, 72 h | AID 2330; in the data active = inhibition above about 80%; inconclusive = no clear call, values can overlap the other calls
The depositor's hits bear a star; ? = inconclusive; . = no result shown.

SMILES	PD-1 reverse act	Hedgehog inh	NOMO-1 viab
Cn1c(SCc2ccc(C(F)(F)F)cc2)nnc1-c1ccc(OCC(F)(F)F)nc1	0.2	73.6*	28.0
C/C=C(\C)C(=O)OC1C(OC(=O)/C=C(/C)CC(=O)O)C2(CO)C(O)CC3(C)C(=CCC4C5(C)CCC(OC6OC(C(=O)O)C(O)C(OC7OC(C)C(O)C(OC8OC(CO)C(O)C(O)C8O)C7O)C6O)C(C)(C)C5CCC43C)C2CC1(C)C (configuration not stated)	-38.8	96.9*	122.1*
C[C@H]1CN([C@@H](C)CO)C(=O)c2cccc(NS(=O)(=O)c3ccccc3)c2O[C@@H]1CN(C)Cc1ccc(Cl)c(Cl)c1	0.1	1.9	7.2
COC(=O)C1=C(N)OC2=C(C(=O)CC(C)(C)C2)C1c1ccc(C(=O)OC)cc1 (configuration not stated)	1.2	-26.1	8.5
Cc1cccc(-n2c(SCC(=O)c3ccccc3)nnc2-c2cccs2)c1C	-2.6	.	25.1
CCOC(=O)c1nc2c(o1)NC(N)=C(C#N)C2c1ccc(Cl)cc1 (configuration not stated)	0.2	12.2	95.4*
CC(CNc1ccccc1)C(=Nc1ccccc1)Nc1ccccc1 (configuration not stated)	-28.3	-21.3	118.9*
C[C@@H]1CN([C@@H](C)CO)C(=O)c2cc(NC(=O)Nc3ccc(C(F)(F)F)cc3)ccc2O[C@@H]1CN(C)Cc1ccccc1	-1.9	33.5	119.5*
Cc1cccc(Cl)c1OC(=O)c1cc(C(C)(C)C)nn1C	-1.0	-8.5	67.6
COc1ccccc1NC(=O)COc1ccc(C(=O)Nc2cccc(C(F)(F)F)c2)cc1	4.8	.	26.4
CCOc1ccc(NC(=O)CCNC(=O)c2cn(-c3cccc(OC)c3)c(=O)c3ccccc23)cc1	-2.7	24.7	7.8
C[C@@H]1CN([C@@H](C)CO)C(=O)c2cccc(NC(=O)Nc3ccc(C(F)(F)F)cc3)c2O[C@H]1CN(C)Cc1ccc2c(c1)OCO2	-7.3	5.8	84.8*
OCCCc1n[nH]c(=S)n1-c1ccccc1	1.5	.	16.9
CCn1c2ccccc2c2cc(NC(=O)CCN3C(=O)c4ccccc4C3=O)ccc21	1.2	.	0.6
C[C@@H]1CN([C@@H](C)CO)C(=O)c2cccc(NC(=O)Nc3ccc(F)cc3)c2O[C@@H]1CN(C)Cc1ccc(C(=O)Nc2ccccc2N)cc1	-1.8	.	140.5*
COC(=O)c1sc2ncn(CC(=O)Nc3cccc(Cl)c3C)c(=O)c2c1C	-0.3	.	6.8
C[C@H]1CN([C@@H](C)CO)C(=O)Cc2cc(NC(=O)Nc3ccc(F)cc3)ccc2O[C@@H]1CN(C)Cc1ccc(-c2ccccc2)cc1	2.7	-68.3	105.8*
Cc1ccc(S(=O)(=O)Nc2ccc3c(c2)CC(=O)N([C@@H](C)CO)C[C@@H](C)[C@@H](CN(C)Cc2ccc(Cl)c(Cl)c2)O3)cc1	-2.8	-8.3	83.4*
CC(CC(=O)O)CC(=O)Nc1ccc(C(=O)O)cc1 (configuration not stated)	0.4	.	-11.4
CC1=CS(=O)(=O)CC1SC(=S)NC(C)C (configuration not stated)	-1.0	7.4	?
CC1=C(C#N)C(C(F)(F)F)(C(F)(F)F)N=C(C2CCCCC2)N1	-1.9	104.9*	141.0*
C[C@H](CO)N1C[C@H](C)[C@H](CN(C)Cc2ccc(Cl)c(Cl)c2)Oc2ccc(NC(=O)CCC(F)(F)F)cc2CC1=O	0.4	7.8	53.5
C[C@@H]1CN([C@H](C)CO)C(=O)c2cccc(NS(=O)(=O)c3ccc(Cl)cc3)c2O[C@H]1CN(C)Cc1ccc(Oc2ccccc2)cc1	4.6	-11.1	49.6
NC(=O)CSc1nc2ccccc2[nH]1	.	.	16.0
COc1ccc(N(C(C)C(=O)Nc2cc(Cl)ccc2C)S(C)(=O)=O)cc1 (configuration not stated)	-0.1	.	23.9
SMILES	PD-1 reverse act	Hedgehog inh	NOMO-1 viab
C[C@H](CO)N1C[C@H](C)[C@H](CN(C)S(=O)(=O)c2ccc(Cl)cc2)Oc2c(NC(=O)NC3CCCCC3)cccc2C1=O	-10.8	122.4*	120.4*
CC(C)(C)c1ccc(OCC(O)CN2CCN(CCO)CC2)cc1 (configuration not stated)	-1.3	.	-8.4
Fc1ccccc1OCCSc1nc2ccccc2s1	0.0	-88.1	11.6
COc1ccc(NC(=O)Nc2ccc3c(c2)CC(=O)N([C@@H](C)CO)C[C@H](C)[C@H](CN(C)Cc2ccc(-c4ccccc4)cc2)O3)cc1	-2.0	21.9	128.2*
CC(=O)c1cccc(NC(=O)CCN2C(=O)C3CC=C(Cl)CC3C2=O)c1 (configuration not stated)	2.0	.	2.4
O=C(/C=C/c1ccccc1)OC[C@H]1O[C@@H](O[C@@H]2CC(C(=O)O)=C[C@@H](O)[C@H]2O)[C@H](O)[C@@H](O)[C@@H]1O	.	-12.5	.
COc1ccc(C(=O)NCCSc2ccccn2)cc1	1.3	.	24.8
C[C@@H]1CN([C@H](C)CO)C(=O)Cc2cc(NS(=O)(=O)c3ccc(Cl)cc3)ccc2O[C@@H]1CN(C)Cc1ccc(-c2ccccc2)cc1	-5.2	19.8	122.1*
COc1ccc(CN(C)C[C@@H]2Oc3ccc(NC(=O)Nc4cccc5ccccc45)cc3C(=O)N([C@@H](C)CO)C[C@H]2C)cc1	-0.3	-7.7	25.9
O=C(CSc1ncccn1)Nc1ccc(Cl)cc1	-6.3	.	18.8
C[C@@H]1C[C@@H](O)C2[C@@](C)(CO)CCC[C@]2(C)[C@@]1(O)CCc1ccoc1 (some centres not stated)	0.5	-3.0	26.4
CC12CCC3c4ccc(OC(=O)c5ccccc5)cc4CCC3C1CCC2O (configuration not stated)	.	-9.3	29.7
O=C(OC1(C#CCN2CCCCC2)CCCCC1)c1ccccc1	-6.4	58.7	116.6*
C/C=C(/C)C(=O)O[C@H]1[C@H](OC(=O)/C=C/c2ccccc2)[C@@]23C(CC1(C)C)[C@]1(CCC4[C@@]5(C)CC[C@H](O[C@@H]6O[C@H](C(=O)O)[C@@H](O)[C@H](O[C@@H]7O[C@H](CO)[C@H](O)[C@H](O)[C@H]7O[C@@H]7O[C@@H](C)[C@H](O)[C@@H](O)[C@H]7O[C@@H]7OC[C@](O)(CO)[C@H]7O)[C@H]6O[C@@H]6O[C@H](CO)[C@H](O)[C@H](O)[C@H]6O)C(C)(C)C5CC[C@@]4(C)[C@]1(C)C[C@H]2O)O[C@H]3O (some centres not stated)	-14.7	87.8*	120.3*
CC(CNC1CCCCC1)OC(=O)c1ccccc1 (configuration not stated)	.	-55.3	21.7
Cn1c(SCC(=O)Nc2ccc(C(=O)O)cc2)nnc1-c1ccc(Br)cc1	.	.	-0.9
O=C(c1cccs1)n1nc(-c2ccc(Cl)cc2)nc1NCc1ccco1	1.9	.	45.7
O=C(O)CCc1ccc(-c2ccc(F)cc2)n1-c1ccc(C(=O)O)cc1	0.1	.	-11.7
COc1cc([N+](=O)[O-])ccc1NC(=O)CN(C)S(=O)(=O)c1ccc(C)cc1	2.5	.	0.0
Cc1ccc(S(=O)(=O)N(C)C[C@@H]2Oc3ccc(NC(=O)NC4CCCCC4)cc3CC(=O)N([C@H](C)CO)C[C@@H]2C)cc1	.	-22.7	123.9*
CCNC(=O)Oc1ccccc1	0.6	-15.6	-16.0
C[C@H](CO)N1C[C@H](C)[C@H](CN(C)Cc2ccccc2)Oc2ccc(NC(=O)Cc3cn(C)c4ccccc34)cc2CC1=O	.	8.8	-1.4
C[C@@H]1CN([C@H](C)CO)C(=O)c2cc(NS(=O)(=O)c3ccccc3)ccc2O[C@H]1CN(C)Cc1ccc(C(=O)Nc2ccccc2N)cc1	-2.6	.	48.1
Cc1ccc(S(=O)(=O)N(C)C[C@@H]2Oc3ccc(NC(=O)Nc4ccccc4)cc3CC(=O)N([C@@H](C)CO)C[C@@H]2C)cc1	.	-11.9	124.3*
COc1ccc(S(=O)(=O)Nc2ccc3c(c2)CC(=O)N([C@@H](C)CO)C[C@H](C)[C@H](CN(C)Cc2ccc(C(=O)Nc4ccccc4N)cc2)O3)cc1	-0.7	.	140.4*
